# The supplement of paper PMC3334620
# In all, about 33,000 sequences were measured (“E-score (-0.5 to 0.5)”: median about -0.054, highest 2% from about 0.35 on). Many of the other results were omitted from the sample, so the highest values are more common in it than they were.
# Target: T1, Stb5 (UniProt P38699)
# T1 sequence: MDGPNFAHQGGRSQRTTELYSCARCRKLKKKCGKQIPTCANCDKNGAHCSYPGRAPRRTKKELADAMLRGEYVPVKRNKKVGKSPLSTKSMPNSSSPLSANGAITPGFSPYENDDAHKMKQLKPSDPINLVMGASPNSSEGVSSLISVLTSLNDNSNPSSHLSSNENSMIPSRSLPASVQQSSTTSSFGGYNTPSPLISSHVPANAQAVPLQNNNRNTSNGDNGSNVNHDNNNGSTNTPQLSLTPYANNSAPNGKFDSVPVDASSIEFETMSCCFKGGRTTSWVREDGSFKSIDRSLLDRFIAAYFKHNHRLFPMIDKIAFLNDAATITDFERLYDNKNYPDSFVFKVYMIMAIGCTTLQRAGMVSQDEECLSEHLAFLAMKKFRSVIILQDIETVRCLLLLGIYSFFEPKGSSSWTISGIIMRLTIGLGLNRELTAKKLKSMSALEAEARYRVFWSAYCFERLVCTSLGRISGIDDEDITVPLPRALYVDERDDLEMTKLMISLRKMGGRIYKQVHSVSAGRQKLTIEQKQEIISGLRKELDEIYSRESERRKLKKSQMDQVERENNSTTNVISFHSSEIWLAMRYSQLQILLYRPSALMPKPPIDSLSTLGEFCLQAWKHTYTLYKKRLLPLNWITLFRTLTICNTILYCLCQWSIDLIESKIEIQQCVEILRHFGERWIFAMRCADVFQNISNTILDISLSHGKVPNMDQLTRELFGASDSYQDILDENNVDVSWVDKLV
# Assay: PBM E-score (8-mer binding enrichment) (E-score (-0.5 to 0.5)); higher = stronger / more preferred TF binding
# Settings: protein concentration: 200 nM; construct: GST-full length
# Protocol: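 Universal 'all 10-mer' protein binding microarrays (Agilent AMADID 015681) probed with GST-tagged S. cerevisiae TFs (full-length or DBD) made by in vitro transcription/translation (PURExpress), about 100-200 nM. Bound TF was detected with fluorescent anti-GST. Each ungapped 8-mer (which stands for itself and its reverse complement) is scored by the PBM enrichment score (E-score), a modified Wilcoxon-Mann-Whitney statistic from -0.5 to +0.5, computed with the Universal PBM Analysis Suite. Scale: above 0.35 generally sequence-specific binding.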
row,Sequence,PBM E-score
1,AATTGCCC,0.0559
2,CAAAGTAG,-0.164
3,ACCCACGT,-0.257
4,AAGGCCCG,0.359
5,ACGGGGAC,0.241
6,CATGTGCC,-0.177
7,ATCCGTTA,0.197
8,GAGTCCCC,-0.12
9,ACCGCTGC,0.364
10,CTCTTGTC,-0.198
11,CTTTGACA,-0.135
12,AAGACCGT,0.382
13,GAACTGCC,-0.118
14,CGGTCCCA,0.358
15,CATTCCCG,0.203
16,ATGACCGA,0.31
17,CCGACGCG,0.378
18,ATTCCCGC,0.4
19,TCGGCCCA,0.105
20,ATAGCACG,-0.0126
21,AAGAGTCC,0.118
22,AGGCCGAC,0.406
23,CGGAGCTA,0.446
24,CAAGCGGG,0.273
25,ACCCGTGC,-0.0288

row,Sequence,PBM E-score
1,TACTACAA,-0.0615
2,ATAAGTAC,0.133
3,GGATTGAC,-0.0821
4,ACTGTTAC,-0.163
5,ACATAGAA,-0.0458
6,CAGCGTGC,0.0885
7,GAGATACC,0.168
8,ATTATACG,0.173
9,GCCGACAC,0.239
10,AACTTCAC,-0.293
11,CCGCGGAC,0.362
12,CGTTCCGC,0.226
13,CCCCGGGG,0.393
14,CGGGGAAA,0.385
15,TCACCCGA,0.089
16,AAACCCCA,0.0234
17,GCTAGTCC,0.0729
18,CTGCCGTC,0.121
19,AGCGGTTC,0.0808
20,CCAGGCCA,-0.312
21,AGAGCGGA,0.312
22,AAGTAGCG,0.0894
23,ACACACCG,0.372
24,GTCCGGAC,0.348
25,CAGTCCCG,0.192

row,Sequence,PBM E-score
1,AGAGATAT,-0.194
2,GCCGCTAA,0.296
3,AAGCCGCC,0.245
4,GCTTTAAC,-0.0801
5,AGCCCGCC,0.359
6,TCGACCCA,-0.256
7,AAACCGAC,0.222
8,GAGGCCGC,0.322
9,CGTCGGAA,0.24
10,ACTCGACT,-0.224
11,TAGAACAA,-0.15
12,TCCGACGA,0.252
13,CCGACCGA,0.314
14,CCCCCGGG,0.237
15,AAAGGACT,-0.0879
16,TGAGTTAA,-0.155
17,TCTAGTCA,-0.11
18,CAGGTTAA,-0.0457
19,AGAGACGG,0.0766
20,CCCGATGA,0.226
21,GGGATTTA,0.351
22,CGGCTTAA,0.351
23,AGTGCCTG,-0.17
24,CGACGGTC,0.315
25,GGTACCGA,0.286

row,Sequence,PBM E-score
1,GGAACCCC,0.19
2,TCCGTGAA,0.171
3,CCACCGAA,0.117
4,AGCGGCCA,0.177
5,AGGGAGTA,-0.109
6,CGCCCGCC,0.258
7,GTGGGTTA,-0.0789
8,CACGGTGC,0.306
9,AATACCGG,0.417
10,CGCTCTAC,-0.0196
11,GGAAAGCA,0.024
12,ACGGTGCC,0.372
13,AACCCGCT,0.222
14,AGTGAAGA,-0.155
15,AAACCGAG,-0.0377
16,ACGGTTCG,0.0226
17,CTTACCCC,0.222
18,AACCGCGC,0.273
19,GAAGTTCC,0.0956
20,ACGGGGCT,0.366
21,ACGGTGCG,0.281
22,AGACCAGG,-0.149
23,AGGGTTAA,-0.179
24,GGCTATTA,-0.0171
25,ATCGCCTG,-0.215

row,Sequence,PBM E-score
1,ATAAGCCC,0.406
2,CTTCACAC,-0.0447
3,CGTCCGCC,0.338
4,GCACGTGA,-0.337
5,TGACGCAA,-0.174
6,CGGTTATA,0.37
7,AACCCCCT,-0.247
8,ACACACCT,-0.0405
9,CTAGCACC,0.336
10,GCCGATAA,0.313
11,AAGGACGG,0.162
12,CACTTGCG,-0.0879
13,GGTATGTA,0.18
14,ACCTCCGA,0.364
15,CCCGCCCG,0.298
16,ACAAGTGT,-0.136
17,AGATCGGA,0.335
18,ACTCGGTA,-0.00538
19,TAGCTGCA,-0.191
20,CCCGCGCG,0.342
21,GCAAAGGC,0.115
22,CATAAGCG,0.0871
23,CGACGGAC,0.368
24,GACCATCA,0.0409
25,AGTCGGAC,0.398

row,Sequence,PBM E-score
1,AAGTCCCT,-0.209
2,CCTCCAAC,-0.199
3,CACCCCGG,0.277
4,CTTCGGCA,0.209
5,AACCGGCG,0.313
6,CCGGGTTC,0.24
7,GGAGTTAC,0.365
8,CTGAAATA,-0.0506
9,GGCCTAGA,-0.147
10,CGGCATGA,0.367
11,CCAGAAAA,-0.296
12,AGCTCCGA,0.405
13,AGGCAGTA,-0.205
14,GCAAGACC,0.146
15,AATTGCCA,-0.27
16,GCCCCCCC,-0.161
17,TATGTCCA,0.133
18,AGCCGCCG,0.215
19,CCTTCCCG,-0.125
20,CTGCCGAC,0.15
21,ATCGGTTG,0.0401
22,CGAACCCG,0.103
23,AGACCCGC,0.36
24,CCAGTATA,-0.066
25,GGGCGATA,0.11

row,Sequence,PBM E-score
1,GGGCCGAC,0.355
2,GCTGACCA,-0.169
3,CGGCAGTC,0.11
4,GGACTTAC,0.358
5,CGCATCAA,0.126
6,CAACCCGG,0.0495
7,AAGCACCG,0.457
8,AAACCGTG,-0.0899
9,AGCGGGAC,0.303
10,CAGCGGGG,0.358
11,CGGTGCAC,0.0634
12,CGCCGACA,0.354
13,ATTGAAAT,-0.0501
14,ATGCCGTC,0.352
15,GGCGGAAC,0.25
16,CGGGGACA,0.415
17,CGAATTGA,-0.12
18,ACCCGACC,0.279
19,CTCCTCTC,-0.308
20,CCCCGCCC,0.43
21,GCGACTCA,-0.156
22,AGCATGGC,-0.178
23,AAGGCCTT,-0.163
24,AACCCCCC,0.0126
25,CGCTGATC,0.0743

row,Sequence,PBM E-score
1,ACTGCCGC,0.311
2,TAACCCGA,0.225
3,CTTGGGAC,-0.0832
4,GGTTCCGA,0.126
5,ACGGAGAT,0.403
6,AGCACCAG,-0.177
7,GGCAGTAA,0.256
8,ATATCCGA,0.37
9,ATCTCATA,-0.186
10,ACCGAACG,0.308
11,AACGCGAC,-0.173
12,AGTGTTAC,-0.0686
13,GCCGCCGC,0.391
14,ATGAAACG,0.067
15,AACCCTTA,-0.147
16,CAAACGCC,0.243
17,TAAATCGA,-0.267
18,CATCTAGC,-0.12
19,ACCCCGGA,0.308
20,ACACCGGC,0.4
21,AGGGATTA,0.0519
22,CCGCCAGC,0.356
23,CGCACTTA,0.368
24,AACCGACG,0.286
25,ACAGTACG,-0.197

row,Sequence,PBM E-score
1,AACGACGT,-0.0504
2,CCAATATA,-0.07
3,ACCCCGTA,0.301
4,CTCCGGAG,0.283
5,GACCACAC,-0.152
6,ACGCGGCA,0.189
7,ACTGAAGC,-0.111
8,ATAAGTCG,0.15
9,AGTGCCGG,0.407
10,CATCGACG,0.0157
11,CGGTGAAA,0.41
12,TCGCTAGA,-0.243
13,ACGCAGAG,-0.218
14,CGGCGCGC,0.275
15,ATGCCGGA,0.373
16,GGCCTCCC,-0.0321
17,CCCATTGC,0.0345
18,ATCGGACG,0.305
19,CCGGTGAC,0.292
